Reference: PubChem BioAssay AID1347418 (Sanford-Burnham Center for Chemical Genomics, 2020)
Several values for one entry are separate records, joined by “and”; a condition that tells them apart may be missing. Identical values can stand only once. In all, about 1,300 compounds went through this assay and about 750 (58%) were called active. Some of the results follow.

These compounds were tested against Sulfhydryl oxidase 1 (Homo sapiens) (UniProt O00391) (assay: inhibition of human sulfhydryl oxidase QSOX1 – biochemical, ROS-Glo H2O2 luminescence, HTS, primary screen (AID 1347418)). Conditions: recombinant QSOX1, ROS-Glo H2O2 luminescence; at 12.5 µM; active compounds read high; active = any value above zero.
Chain of Sulfhydryl oxidase 1 (Homo sapiens) (O00391 whole entry, looked up): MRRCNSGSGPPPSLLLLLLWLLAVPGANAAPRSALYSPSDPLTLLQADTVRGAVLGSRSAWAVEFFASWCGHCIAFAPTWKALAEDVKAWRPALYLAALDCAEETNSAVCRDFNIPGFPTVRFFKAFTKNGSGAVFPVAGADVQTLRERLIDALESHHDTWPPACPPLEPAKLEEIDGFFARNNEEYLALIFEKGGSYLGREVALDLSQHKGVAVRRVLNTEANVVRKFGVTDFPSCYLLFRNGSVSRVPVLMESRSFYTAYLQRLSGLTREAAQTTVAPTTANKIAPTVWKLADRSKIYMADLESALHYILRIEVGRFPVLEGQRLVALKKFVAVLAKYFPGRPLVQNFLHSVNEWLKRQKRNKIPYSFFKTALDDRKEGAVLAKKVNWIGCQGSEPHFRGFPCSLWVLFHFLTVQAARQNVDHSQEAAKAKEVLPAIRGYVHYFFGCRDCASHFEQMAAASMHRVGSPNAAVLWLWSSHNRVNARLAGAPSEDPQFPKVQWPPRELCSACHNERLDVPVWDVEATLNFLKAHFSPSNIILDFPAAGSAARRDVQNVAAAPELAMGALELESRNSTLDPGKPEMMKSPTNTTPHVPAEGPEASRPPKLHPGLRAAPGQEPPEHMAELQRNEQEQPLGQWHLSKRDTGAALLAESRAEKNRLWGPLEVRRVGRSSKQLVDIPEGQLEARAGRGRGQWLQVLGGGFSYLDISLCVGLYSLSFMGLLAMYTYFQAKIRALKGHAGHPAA
For O[Si](CCCN1CCCCC1)(c1ccc(F)cc1)C1CCCCC1 (centres undefined), the inhibition was -3.8% (inactive).
For O=[N+]([O-])c1cccc2cn[nH]c12, the inhibition was -7.7% (inactive).
NC/C=C/C(=O)O was tested, and the inhibition was -2.4% (inactive).
With OCc1ccc(-c2nn(Cc3ccccc3)c3ccccc23)o1 the inhibition was -2.6% (inactive).
O=c1[nH]cnc2[nH]ncc12 was tested, and the inhibition was 7.1% (active).
For CN(C)S(=O)(=O)c1ccc2c(c1)/C(=C/c1cc3c([nH]1)CCCC3)C(=O)N2, the inhibition was -4.7% (inactive).
For COCCCC/C(=N\OCCN)c1ccc(C(F)(F)F)cc1, the inhibition was -2% (inactive).
CCn1c(=O)[nH]c2cc(Cl)c(Cl)cc21 was tested, and the inhibition was -5.4% (inactive).
NC(=O)N1c2ccccc2C=Cc2ccccc21 was tested, and the inhibition was -1.4% (inactive).
O=C(c1ccc2c(c1)OCCO2)N1CCCCC1 was tested, and the inhibition was 4.8% (active).
With COC1=C(OC)C(=O)c2ccccc2C1=O the inhibition was 6.2% (active).
CNCCc1cnc(CCC(c2ccccc2)c2ccccc2)[nH]1 was tested, and the inhibition was -2.3% (inactive).
[N-]=[N+]=Nc1ccc(C(=O)CSC[C@H](NC(=O)CC[C@H](N)C(=O)O)C(=O)NCC(=O)O)cc1 was tested, and the inhibition was 6.8% (active).
With CCCn1c(=O)c(C)cn2nc(N)nc12 the inhibition was 4.5% (active).
Cc1cccc(C2CN(C)CCc3c2cc(O)c(O)c3Cl)c1 (centres undefined) was tested, and the inhibition was 25% (active).
NS(=O)(=O)c1cc2c(cc1Cl)NCNS2(=O)=O was tested, and the inhibition was -0.5% (inactive).
With CN1CCN(C2Cc3ccccc3Sc3ccc(Cl)cc32)CC1 (centres undefined) the inhibition was -2.3% (inactive).
For N#C/C(=C\c1ccc(-c2cc(Cl)ccc2Cl)o1)C(=O)Nc1cccc2ncccc12, the inhibition was 3.5% (active).
In the case of CN1CCC[C@H]1c1cccnc1, the inhibition was -0.6% (inactive).
In the case of O=C(C1CCCCC1)N1CC(=O)N2CCc3ccccc3C2C1 (centres undefined), the inhibition was 1.7% (active).
Cn1c(=O)c2[nH]cnc2n(C)c1=O was tested, and the inhibition was 2.2% (active).
COc1cc2nc(N3CCN(C(=O)C4CCCO4)CC3)nc(N)c2cc1OC (centres undefined) was tested, and the inhibition was 0.3% (active).
For C=CC[C@H](N)C(=O)O, the inhibition was 4.9% (active).
N=C(N)c1ccc(N)cc1 was tested, and the inhibition was 5.7% (active).
For CCCCCCCCc1ccc(-c2ccc(C(=O)O)cc2)cc1, the inhibition was -5.7% (inactive).
For O=C(O)COCCN1CCN(C(c2ccccc2)c2ccc(Cl)cc2)CC1 (centres undefined), the inhibition was 0.5% (active).
In the case of COc1cc(/C=C(\C#N)C(=O)Nc2nnc(C(F)(F)F)s2)ccc1OCc1ccc(C(F)(F)F)cc1C(F)(F)F, the inhibition was 0.8% (active).
For NCCCCN=C(N)N, the inhibition was 2.1% (active).
CC(C)NCC(O)c1ccc(O)c(O)c1 (centres undefined) was tested, and the inhibition was 4.8% (active) and 11.3% (active).
For NC(N)=NCc1cccc(I)c1, the inhibition was 3.9% (active).
With CN(C)c1nc(N(C)C)nc(N(C)C)n1 the inhibition was -0.9% (inactive).
With Cc1cc(Cn2cnc3c2C[C@@H](C(=O)O)N(C(=O)C(c2ccccc2)c2ccccc2)C3)ccc1N the inhibition was 0% (inactive).
For CN(C)CCCN1c2ccccc2CCc2ccc(Cl)cc21, the inhibition was 2.6% (active).
In the case of CN(Cc1cnc2nc(N)nc(N)c2n1)c1ccc(C(=O)N[C@@H](CCC(=O)O)C(=O)O)cc1, the inhibition was -2.2% (inactive).
For NNCCc1ccccc1, the inhibition was -0.4% (inactive).
For N#C/C(=C\c1ccc(O)c(O)c1)C(=O)NCc1ccccc1, the inhibition was 26.3% (active).
In the case of Oc1ccc(Cn2cc[nH]c2=S)cc1, the inhibition was 5.9% (active).
With CCCCNc1c(C(=O)OCC)c(C)nc2c1cnn2CC the inhibition was 3.5% (active).
CCCCN1CCC(n2c(=O)[nH]c3ccccc32)CC1 was tested, and the inhibition was -1.6% (inactive).
N[C@@H](COP(=O)(O)O)C(=O)O was tested, and the inhibition was -1.4% (inactive).
With C[C@H]1c2cccc(O)c2C(O)=C2C(=O)[C@]3(O)C(O)=C(C(N)=O)C(=O)[C@@H](N(C)C)[C@@H]3[C@@H](O)[C@@H]21 the inhibition was -1.5% (inactive).
With N[C@@H](CS(=O)O)C(=O)O the inhibition was -2.6% (inactive).
With CCCNC(C)C(=O)Nc1ccccc1C (centres undefined) the inhibition was -4.7% (inactive).
O=C(Nc1nc2ccccc2n1CCN1CCOCC1)c1cccc([N+](=O)[O-])c1 was tested, and the inhibition was 0.4% (active).
NC(=O)c1cccc(N)c1 was tested, and the inhibition was 2.2% (active).
C=C[C@H]1CN2CC[C@@H]1C[C@H]2[C@@H](O)c1ccnc2ccc(OC)cc12 was tested, and the inhibition was -3% (inactive).
O=c1ccc2c(OCCCCc3ccccc3)c3ccoc3cc2o1 was tested, and the inhibition was 2.3% (active).
COc1ccccc1N1CCN(CCN(C(=O)C2CCCCC2)c2ccccn2)CC1 was tested, and the inhibition was 9.7% (active).
With O=C(CCc1ccc(O)cc1)c1c(O)cc(O)cc1O the inhibition was 6.2% (active).
For Nc1ccn([C@H]2CC[C@@H](CO)O2)c(=O)n1, the inhibition was -3.2% (inactive).
O=C1NC(=O)c2cc(Nc3ccccc3)c(Nc3ccccc3)cc21 was tested, and the inhibition was 44.9% (active).
For Cc1nc2c([nH]1)c(=O)n(C)c(=O)n2Cc1ccco1, the inhibition was -1.4% (inactive).
With O=Nc1c(-c2c(O)[nH]c3cc(Br)ccc23)[nH]c2ccccc12 the inhibition was 27.6% (active).
With O=c1cc(-c2ccc(O)cc2)oc2cc(O)cc(O)c12 the inhibition was 15.3% (active).
Nc1ncnc2c1c(I)cn2[C@@H]1C[C@H](N)[C@@H](O)[C@H]1O was tested, and the inhibition was 2.7% (active).
In the case of Nc1ncnc2c1ncn2C1CCCO1 (centres undefined), the inhibition was -0.8% (inactive).
With CCCCCCCCCC[Si](C)(C)CCC(=O)NC(Cc1ccc(C)cc1)c1ccccc1 (centres undefined) the inhibition was 0.6% (active).
In the case of CN(C)CCC(c1ccc(Cl)cc1)c1ccccn1 (centres undefined), the inhibition was 2.8% (active).
With N#Cc1cc2nc(O)c(O)nc2cc1[N+](=O)[O-] the inhibition was 0.9% (active).
With CC[C@H]1CN2CCc3cc(OC)c(OC)cc3[C@@H]2C[C@@H]1C[C@H]1NCCc2cc(OC)c(OC)cc21 the inhibition was 1.7% (active).
In the case of CCCC(C(=O)OCCN(CC)CC)(c1ccccc1)c1ccccc1, the inhibition was -0.5% (inactive).
In the case of NC(=O)c1ccccc1, the inhibition was 7.2% (active).
For NCCCC(=O)O, the inhibition was -4% (inactive).
With O=C(CCCCCN1CCN(c2ccccc2-c2ccccc2)CC1)NC1CCCc2ccccc21 (centres undefined) the inhibition was 2.4% (active).
For CNCCCN1c2ccccc2CCc2ccccc21, the inhibition was 5.2% (active).
In the case of CC(=O)NNC(=O)N1Cc2ccccc2Oc2ccc(Cl)cc21, the inhibition was 2.6% (active).
With COC(=O)[C@H](NC(=O)c1cc(-c2ccccc2)nc2ccccc12)c1ccccc1 the inhibition was 4.9% (active).
In the case of Oc1cc2c(cc1O)C(c1ccccc1)CNCC2 (centres undefined), the inhibition was 5.7% (active).
For O=C1CCC(N2C(=O)c3ccccc3C2=O)C(=O)N1 (centres undefined), the inhibition was -1.8% (inactive).
In the case of N#C/C(=C\c1ccc(O)c(O)c1)C(=O)NCCc1ccccc1, the inhibition was 28.3% (active).
In the case of N=c1ccn2c(n1)OC1C(O)[C@@H](CO)O[C@H]12 (some centres undefined), the inhibition was 7.2% (active).
For CCn1cc(C(=O)O)c(=O)c2ccc(C)nc21, the inhibition was -5.8% (inactive).
In the case of COc1ccc([C@@H]2Sc3ccccc3N(CCN(C)C)C(=O)[C@@H]2OC(C)=O)cc1, the inhibition was -0.6% (inactive).
CN1CCc2cccc3c2C1Cc1ccc(O)c(O)c1-3 (centres undefined) was tested, and the inhibition was 17.1% (active).
In the case of CCN1C(=O)C=CC1=O, the inhibition was -3.8% (inactive).
O=C(O)CCc1nc(-c2ccccc2)c(-c2ccccc2)o1 was tested, and the inhibition was 3.2% (active).
With NC(N)=NC(=O)c1nc(Cl)c(N)nc1N the inhibition was -2.5% (inactive).
COc1cc2nc(N3CCN(C(=O)OCc4ccccc4)C(C(=O)NC(C)(C)C)C3)nc(N)c2cc1OC (centres undefined) was tested, and the inhibition was 4.3% (active).
CCCCOc1cc(CC2CNC(=O)N2)ccc1OC (centres undefined) was tested, and the inhibition was -0.2% (inactive).
Cn1c(=O)[nH]c2ncn(C)c2c1=O was tested, and the inhibition was 3% (active).
For Nc1nc(OCC2CCCCC2)c2[nH]cnc2n1, the inhibition was 0% (inactive).
With CN1C2CCC1CC(OC(=O)C(O)c1ccccc1)C2 (centres undefined) the inhibition was -5.9% (inactive).
For CN1CC(O)C(O)C(O)C1CO (centres undefined), the inhibition was 3.8% (active).
For Cc1ccc2c(c1)C(N1CCN(C)CC1)=Nc1cccnc1N2, the inhibition was 15.5% (active).
In the case of CN1CCN(C2=Nc3cc(Cl)ccc3Nc3ccccc32)CC1, the inhibition was 22.2% (active).
In the case of CC(C)NCC(O)COc1ccc(CC(N)=O)cc1 (centres undefined), the inhibition was -2% (inactive).
With CC(C)[C@@H]1CC[C@@H](C)C[C@@H]1P(=O)(c1ccccc1)c1ccccc1 the inhibition was 2.9% (active).
In the case of CC1=C(/C=C/C(C)=C/C=C/C(C)=C/C(=O)Nc2ccc(O)cc2)C(C)(C)CCC1, the inhibition was 1.8% (active).
COCCc1ccc(OCC(O)CNC(C)C)cc1 (centres undefined) was tested, and the inhibition was -2% (inactive).
For N[C@@H](CCCC(=O)O)C(=O)O, the inhibition was 6.7% (active).
With CC1CCN(CC[C@H]2CCCN2S(=O)(=O)c2cccc(O)c2)CC1 the inhibition was -3.7% (inactive).
In the case of COc1nc(C)nc(Cl)c1NC1=NCCN1, the inhibition was -8.3% (inactive).
With CC1CNCCN1S(=O)(=O)c1cccc2cnccc12 (centres undefined) the inhibition was 10.4% (active).
For C#CCN(C)Cc1ccccc1, the inhibition was -0.7% (inactive).
For O=C(O)c1cccnc1C(=O)O, the inhibition was -3% (inactive).
In the case of CC(=O)N[C@H]1[C@H]([C@H](O)[C@H](O)CO)OC(C(=O)O)=C[C@@H]1O, the inhibition was 10.4% (active).
For S=C(Nc1ccccc1)Nc1nccs1, the inhibition was -0.6% (inactive).
In the case of CCCC1O[C@@H]2C[C@H]3[C@@H]4CCC5=CC(=O)C=C[C@]5(C)[C@H]4[C@@H](O)C[C@]3(C)[C@]2(C(=O)CO)O1 (some centres undefined), the inhibition was -0.8% (inactive).
With CC(C)NCC(O)COc1ccc(CCOCC2CC2)cc1 (centres undefined) the inhibition was -0.5% (inactive).
